Experimental data taken from the supplement of paper PMC9023506.
Where a name gives a salt, the structure may show the parent alone.

system: Danio rerio larvae (5 dpf); assay: habituation to 1-s acoustic pulses, difference vs DMSO (percentage points (treated minus DMSO)); higher = more of the behaviour than the DMSO vehicle control; details: 10 µM; exposure time: 3 h pre-incubation + 3 h imaging
Experimental: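 5-dpf wild-type zebrafish larvae were imaged in 96-well plates. They were treated with 190 Tocris FDA-approved drugs at 10 µM (1 µl/ml DMSO) for 3 h before and 3 h during imaging at 28.5 °C, 48 larvae per drug. Automated image analysis gave % time moving and optomotor responses. Values are drug group mean minus DMSO vehicle mean (n=844), in percentage points, for 10 behaviours.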

SMILES	habituation to 1-s acoustic pulses
Nc1nc2[nH]cc(CCc3ccc(C(=O)N[C@@H](CCC(=O)O)C(=O)O)cc3)c2c(=O)[nH]1 [Pemetrexed]	-1.43
CS(=O)(=O)CCNCc1ccc(-c2ccc3ncnc(Nc4ccc(OCc5cccc(F)c5)c(Cl)c4)c3c2)o1 [Lapatinib]	-1.43
Cc1nc(-c2ccc(OCC(C)C)c(C#N)c2)sc1C(=O)O [Febuxostat]	-2.75
CN(C)CCC[C@@]1(c2ccc(F)cc2)OCc2cc(C#N)ccc21 [Escitalopram oxalate]	-4.74
CN1CCC[C@@H]1CCO[C@](C)(c1ccccc1)c1ccc(Cl)cc1 [Clemastine fumarate]	-5.08
COc1c(C)c2c(c(O)c1C/C=C(\C)CCC(=O)O)C(=O)OC2 [Mycophenolic acid]	1.78
CC(C)CN(C[C@@H](O)[C@H](Cc1ccccc1)NC(=O)O[C@H]1CO[C@H]2OCC[C@H]21)S(=O)(=O)c1ccc(N)cc1 [Darunavir]	-1.13
NC(=O)c1ncn([C@@H]2O[C@H](CO)[C@@H](O)[C@H]2O)n1 [Ribavirin]	-1.17
NC(=O)OCC(COC(N)=O)c1ccccc1 [Felbamate]	2.95
CC(C)N(CCCCOCC(=O)NS(C)(=O)=O)c1cnc(-c2ccccc2)c(-c2ccccc2)n1 [Selexipag]	-0.45
O=C1CCc2ccc(OCCCCN3CCN(c4cccc(Cl)c4Cl)CC3)cc2N1 [Aripiprazole]	-5.72
COc1cc([C@@H]2c3cc4c(cc3[C@@H](O[C@@H]3O[C@@H]5CO[C@@H](C)O[C@H]5[C@H](O)[C@H]3O)[C@H]3COC(=O)[C@H]23)OCO4)cc(OC)c1O [Etoposide]	0.485
COc1cc(Nc2c(C#N)cnc3cc(OCCCN4CCN(C)CC4)c(OC)cc23)c(Cl)cc1Cl [Bosutinib]	0.4
OC(CNCC(O)C1CCc2cc(F)ccc2O1)C1CCc2cc(F)ccc2O1 (stereo not given) [Nebivolol hydrochloride]	-9.34
CC(=O)O[C@H]1C(=O)[C@@]2(C)[C@H]([C@H](OC(=O)c3ccccc3)[C@]3(O)C[C@H](OC(=O)[C@H](O)[C@@H](NC(=O)c4ccccc4)c4ccccc4)C(C)=C1C3(C)C)[C@]1(OC(C)=O)CO[C@@H]1C[C@@H]2O [Taxol]	-2.74
NC(=O)N1c2ccccc2C=Cc2ccccc21 [Carbamazepine]	2.65
CCOc1nc2cccc(C(=O)O)c2n1Cc1ccc(-c2ccccc2-c2noc(=O)[nH]2)cc1 [Azilsartan]	6.99
C[C@H]1O[C@H](O[C@H]2[C@H](O)[C@@H](O)[C@@H](O[C@H]3[C@H](O)[C@@H](O)C(O)O[C@@H]3CO)O[C@@H]2CO)[C@H](O)[C@@H](O)[C@@H]1N[C@H]1C=C(CO)[C@@H](O)[C@H](O)[C@H]1O (stereo not given in full) [Acarbose]	3.26
Cc1nc(Nc2ncc(C(=O)Nc3c(C)cccc3Cl)s2)cc(N2CCN(CCO)CC2)n1 [Dasatinib]	-0.705
Cc1ccc(NC(=O)c2ccc(CN3CCN(C)CC3)cc2)cc1Nc1nccc(-c2cccnc2)n1 [Imatinib mesylate]	3.16

SMILES	habituation to 1-s acoustic pulses
CCOC(=O)N1CCC(=C2c3ccc(Cl)cc3CCc3cccnc32)CC1 [Loratidine]	-7.1
CC(C)OC(=O)C(C)(C)Oc1ccc(C(=O)c2ccc(Cl)cc2)cc1 [Fenofibrate]	-5.04
CCOC(=O)C1=C(C)NC(C)=C(C(=O)OC)C1c1cccc(Cl)c1Cl (stereo not given) [Felodipine]	-11.1
CN(C)C(=N)NC(=N)N [Metformin hydrochloride]	0.867
OCCN(CCO)c1nc(N2CCCCC2)c2nc(N(CCO)CCO)nc(N3CCCCC3)c2n1 [Dipyridamole]	0.822
COc1ccc(Cl)cc1C(=O)NCCc1ccc(S(=O)(=O)NC(=O)NC2CCCCC2)cc1 [Glibenclamide]	-1.87
COc1cc2ncnc(Nc3ccc(F)c(Cl)c3)c2cc1OCCCN1CCOCC1 [Iressa]	0.91
CC(=O)NC[C@H]1CN(c2ccc(N3CCOCC3)c(F)c2)C(=O)O1 [Linezolid]	-2.78
CNC(=O)c1ccccc1Sc1ccc2c(/C=C/c3ccccn3)n[nH]c2c1 [Axitinib]	-2.02
CO[C@H]1/C=C/O[C@@]2(C)Oc3c(C)c(O)c4c(O)c(c5c(nc6cc(C)ccn65)c4c3C2=O)NC(=O)/C(C)=C\C=C\[C@H](C)[C@H](O)[C@@H](C)[C@@H](O)[C@@H](C)[C@H](OC(C)=O)[C@@H]1C [Rifaximin]	-3.04
N#Cc1ccc2[nH]cc(CCCCN3CCN(c4ccc5oc(C(N)=O)cc5c4)CC3)c2c1 [Vilazodone hydrochloride]	-3.73
CC(=O)S[C@@H]1CC2=CC(=O)CC[C@]2(C)[C@H]2CC[C@@]3(C)[C@@H](CC[C@@]34CCC(=O)O4)[C@H]12 [Spironolactone]	-0.287
COCCCOc1cc(C[C@@H](C[C@H](N)[C@@H](O)C[C@H](C(=O)NCC(C)(C)C(N)=O)C(C)C)C(C)C)ccc1OC [Aliskiren hemifumarate]	7.12
CC(C)C(=O)Nc1ccc([N+](=O)[O-])c(C(F)(F)F)c1 [Flutamide]	-15.5
CN1CC[C@@H](NC(=O)Nc2ccc(C#N)cc2)C[C@@H]1c1nc2ccccc2[nH]1	-0.957
CC(C)(C#N)c1cc(Cn2cncn2)cc(C(C)(C)C#N)c1 [Anastrozole]	6.34
CCN(CC)CCNC(=O)c1c(C)[nH]c(/C=C2\C(=O)Nc3ccc(F)cc32)c1C [Sunitinib malate]	4.25
COC(=O)C1=C(C)NC(C)=C(C(=O)OC(C)C)C1c1cccc2nonc12 (stereo not given) [Isradipine]	-13.5
COc1cc2nc(N3CCN(C(=O)C4COc5ccccc5O4)CC3)nc(N)c2cc1OC (stereo not given) [Doxazosin mesylate]	-2.28
CC1CNc2c(cccc2S(=O)(=O)N[C@@H](CCCNC(=N)N)C(=O)N2CC[C@@H](C)C[C@@H]2C(=O)O)C1 (stereo not given in full) [Argatroban]	-0.436
